Test results reported in the supplement of paper PMC8728848.
This excerpt belongs to a sample that is enriched for the strongest signals.

Experiments:
Assay in all cases: glycan array binding signal (z-score within array); higher = stronger binding
Conditions in all cases: glycan notation: IUPAC condensed, linker removed
Fuc(a1-2)Gal = biological target: Fuc(a1-2)Gal
Procedure, shortened: (§1)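 Negative Z-scores can be read as non-binding. The Z-score is calculated within each array and then averaged across arrays of one protein sequence at different concentrations or buffers and across linkers. Arrays, 3228 in all, were curated from the Consortium for Functional Glycomics database and kept only where the protein sequence was available.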

[1] = biological target: Fuc(a1-2)Gal(b1-3)GalNAc(b1-4)[Neu5Ac(a2-3)]Gal(b1-4)Glc
Procedure, shortened: as §1

[2] = biological target: Fuc(a1-2)Gal(b1-4)[Fuc(a1-3)]GlcNAc(b1-2)Man(a1-3)[Fuc(a1-2)Gal(b1-4)[Fuc(a1-3)]GlcNAc(b1-2)Man(a1-6)]Man(b1-4)GlcNAc(b1-4)[Fuc(a1-6)]GlcNAc
Procedure, shortened: as §1

[3] = biological target: Fuc(a1-2)Gal6S(b1-3)GlcNAc6S
Procedure, shortened: as §1

[4] = biological target: Fuc(a1-2)Gal6S(b1-4)Glc6S
Procedure, shortened: as §1

[5] = biological target: Fuc(a1-2)[GalNAc(a1-3)]Gal(b1-4)GlcNAc(b1-2)Man
Procedure, shortened: as §1

[6] = biological target: Fuc(a1-2)[GalNAc(a1-3)]Gal(b1-4)GlcNAc(b1-6)GalNAc
Procedure, shortened: as §1

[7] = biological target: Fuc(a1-3)[Gal(b1-4)]Glc6S
Procedure, shortened: as §1

[8] = biological target: Fuc(a1-3)[Gal3S(b1-4)]Glc
Procedure, shortened: as §1

[9] = biological target: Gal(a1-3)Gal(b1-3)GlcNAc(b1-3)GalNAc
Procedure, shortened: as §1

[10] = biological target: Gal(a1-3)[Gal(a1-4)]Gal(b1-4)GlcNAc
Procedure, shortened: as §1

[11] = biological target: Gal(a1-4)Gal(b1-4)GlcNAc(b1-2)Man(a1-3)[Gal(a1-4)Gal(b1-4)GlcNAc(b1-2)Man(a1-6)]Man(b1-4)GlcNAc(b1-4)GlcNAc
Procedure, shortened: as §1

[12] = biological target: Gal(a1-4)Gal(b1-4)GlcNAc(b1-3)Gal(b1-4)Glc
Procedure, shortened: as §1

[13] = biological target: Gal(b1-3)GlcNAc(b1-3)Gal(b1-4)GlcNAc(b1-2)[Gal(b1-3)GlcNAc(b1-3)Gal(b1-4)GlcNAc(b1-6)]Man(a1-6)[Gal(b1-3)GlcNAc(b1-3)Gal(b1-4)GlcNAc(b1-2)Man(a1-3)]Man(b1-4)GlcNAc(b1-4)[Fuc(a1-6)]GlcNAc
Procedure, shortened: as §1

[14] = biological target: Gal(b1-3)GlcNAc(b1-3)Gal(b1-4)GlcNAc(b1-3)Gal(b1-4)GlcNAc(b1-2)[Gal(b1-3)GlcNAc(b1-3)Gal(b1-4)GlcNAc(b1-3)Gal(b1-4)GlcNAc(b1-6)]Man(a1-6)[Gal(b1-3)GlcNAc(b1-3)Gal(b1-4)GlcNAc(b1-3)Gal(b1-4)GlcNAc(b1-2)Man(a1-3)]Man(b1-4)GlcNAc(b1-4)[Fuc(a1-6)]GlcNAc
Procedure, shortened: as §1

[15] = biological target: Gal(b1-3)GlcNAc(b1-6)Gal(b1-4)GlcNAc
Procedure, shortened: as §1

[16] = biological target: Gal(b1-3)[Fuc(a1-4)]GlcNAc
Procedure, shortened: as §1

[17] = biological target: Gal(b1-4)GlcNAc(b1-2)Man(a1-3)[Gal(b1-4)GlcNAc(b1-2)Man(a1-6)][Gal(b1-4)GlcNAc(b1-4)]Man(b1-4)GlcNAc(b1-4)[Fuc(a1-6)]GlcNAc
Procedure, shortened: as §1

[18] = biological target: Gal(b1-4)GlcNAc(b1-2)Man(a1-3)[Gal(b1-4)GlcNAc(b1-2)Man(a1-6)][GlcNAc(b1-4)]Man(b1-4)GlcNAc(b1-4)[Fuc(a1-6)]GlcNAc
Procedure, shortened: as §1

[19] = biological target: Gal(b1-4)GlcNAc(b1-2)Man(a1-6)[Man(a1-3)]Man(b1-4)GlcNAc(b1-4)GlcNAc
Procedure, shortened: as §1

[20] = biological target: Gal(b1-4)GlcNAc(b1-2)[Gal(b1-4)GlcNAc(b1-4)]Man(a1-3)[GlcNAc(b1-4)][Gal(b1-4)GlcNAc(b1-2)Man(a1-6)]Man(b1-4)GlcNAc(b1-4)GlcNAc
Procedure, shortened: as §1

[21] = biological target: Gal(b1-4)GlcNAc(b1-3)Gal(b1-4)GlcNAc(b1-3)Gal(b1-4)GlcNAc(b1-3)Gal(b1-4)GlcNAc(b1-2)Man(a1-3)[Gal(b1-4)GlcNAc(b1-3)Gal(b1-4)GlcNAc(b1-3)Gal(b1-4)GlcNAc(b1-3)Gal(b1-4)GlcNAc(b1-2)Man(a1-6)]Man(b1-4)GlcNAc(b1-4)GlcNAc
Procedure, shortened: as §1

[22] = biological target: Gal(b1-4)GlcNAc(b1-3)Gal(b1-4)GlcNAc(b1-3)Gal(b1-4)GlcNAc(b1-3)Gal(b1-4)GlcNAc(b1-2)Man(a1-3)[Gal(b1-4)GlcNAc(b1-3)Gal(b1-4)GlcNAc(b1-3)Gal(b1-4)GlcNAc(b1-3)Gal(b1-4)GlcNAc(b1-2)Man(a1-6)]Man(b1-4)GlcNAc(b1-4)[Fuc(a1-6)]GlcNAc
Procedure, shortened: as §1

[23] = biological target: Gal(b1-4)GlcNAc(b1-3)[Fuc(a1-3)GlcNAc(b1-6)]Gal(b1-4)Glc
Procedure, shortened: as §1

[24] = biological target: Gal3S(b1-3)[Fuc(a1-4)]GlcNAc
Procedure, shortened: as §1

Gal3S(b1-4)GlcNAc = biological target: Gal3S(b1-4)GlcNAc
Procedure, shortened: as §1

[25] = biological target: Gal3S(b1-4)[Fuc(a1-3)]GlcNAc
Procedure, shortened: as §1

Gal6S(b1-4)GlcNAc = biological target: Gal6S(b1-4)GlcNAc
Procedure, shortened: as §1

B1: PX14343F-bfa-562-20-562 (Bacteroides fragilis) (protein)
chain: CDDFLDSFPQDTVTNENFWKSKEDADKVLVDIYASLLPKDAIFFDEAMSDNAYLVWDWWGGAQQVANGSYTTSGEIPTNRWNGSYEVIRKCWFLLEGIEKIEDISEQDKNKIIGETYFMLAYNYYVLTSYFGDVPLVTKTLAIPESKQLVRTPKAEVVDYAINKLKEAAVMLEGLSQEKGRVTADACRFLIARMYLYNGDYSNVLETVKLLEGKYQLYREGDTPYEDLFSGVAENSCEVILSVVCDKRVGEIYTSHGGNGIMLLKGITGEDPYRGVTPSGSLVDAYPMADGRLIHEAGSSYDPKKPYEGRDPRFYQSIVYPTGQIKYLDVETGTVKERLYDPEDPTTVPEHQYNYSQPSATGYMWNKYIDYSVYAMNSVWDCTNDIIVFRYADVLLMKAEALLQTKGESAKEEVCNLIDQLRDRCSCGRVHRENYNSKDELMELLKNERRIELANEGLRYMDLIRWKDAEKNTIVTGVGLTGQMYGAYMRKDGVGKDDKTVDVDNTPRRYIETRYFNASKGYLFPIPQKERDLNPNLTQNPNW
- glycan array binding signal (z-score) (Fuc(a1-2)Gal): -0.039
- glycan array binding signal (z-score) [1]: 0.115
- glycan array binding signal (z-score) [2]: -0.43
- glycan array binding signal (z-score) [3]: 1.48
- glycan array binding signal (z-score) [4]: 0.012
- glycan array binding signal (z-score) [5]: 0.033
- glycan array binding signal (z-score) [6]: -0.301
- glycan array binding signal (z-score) [7]: -0.078
- glycan array binding signal (z-score) [8]: -0.368
- glycan array binding signal (z-score) [9]: -0.716
- glycan array binding signal (z-score) [10]: 3.69
- glycan array binding signal (z-score) [11]: 1.42
- glycan array binding signal (z-score) [12]: -0.481
- glycan array binding signal (z-score) [13]: 1.83
- glycan array binding signal (z-score) [14]: 1.38
- glycan array binding signal (z-score) [15]: -0.369
- glycan array binding signal (z-score) [16]: -0.027
- glycan array binding signal (z-score) [17]: -0.394
- glycan array binding signal (z-score) [18]: -0.937
- glycan array binding signal (z-score) [19]: 0.332
- glycan array binding signal (z-score) [20]: 0.08
- glycan array binding signal (z-score) [21]: 0.79
- glycan array binding signal (z-score) [22]: -0.007
- glycan array binding signal (z-score) [23]: 1.78
- glycan array binding signal (z-score) [24]: -0.53
- glycan array binding signal (z-score) (Gal3S(b1-4)GlcNAc): 0.086
- glycan array binding signal (z-score) [25]: 0.472
- glycan array binding signal (z-score) (Gal6S(b1-4)GlcNAc): 0.658
